The values that follow come from PubChem BioAssay AID1497 (Sanford-Burnham Center for Chemical Genomics, 2009).

In all, about 93,000 compounds went through this assay and about 500 (0.54%) were called active. The sample as a whole holds a higher share of actives than the screen did. A number with no mark means an inactive call.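 The calls were made as follows: active = primary inhibition of 50% or more at 10 µM, then 40% or more on retest; inactive = the rest.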

The target of the assay is Integrin beta-2 (Homo sapiens) + Integrin alpha-M (Homo sapiens) (UniProt P05107+P11215). The assay can be described thus: inhibitors of CD11b/CD18 adhesion to fibrinogen, primary screen, K562 cells, luminescence (AID 1497). Conditions: ATPlite luminescence, at 10 µM, active compounds read high, Mn2+ added to activate the integrin. For orientation: Cellular ATP, detected with luciferase, serves as a proxy for viable cell number.
Integrin beta-2 (Homo sapiens) + Integrin alpha-M (Homo sapiens), sequence (P05107 whole entry, looked up, other chains not shown): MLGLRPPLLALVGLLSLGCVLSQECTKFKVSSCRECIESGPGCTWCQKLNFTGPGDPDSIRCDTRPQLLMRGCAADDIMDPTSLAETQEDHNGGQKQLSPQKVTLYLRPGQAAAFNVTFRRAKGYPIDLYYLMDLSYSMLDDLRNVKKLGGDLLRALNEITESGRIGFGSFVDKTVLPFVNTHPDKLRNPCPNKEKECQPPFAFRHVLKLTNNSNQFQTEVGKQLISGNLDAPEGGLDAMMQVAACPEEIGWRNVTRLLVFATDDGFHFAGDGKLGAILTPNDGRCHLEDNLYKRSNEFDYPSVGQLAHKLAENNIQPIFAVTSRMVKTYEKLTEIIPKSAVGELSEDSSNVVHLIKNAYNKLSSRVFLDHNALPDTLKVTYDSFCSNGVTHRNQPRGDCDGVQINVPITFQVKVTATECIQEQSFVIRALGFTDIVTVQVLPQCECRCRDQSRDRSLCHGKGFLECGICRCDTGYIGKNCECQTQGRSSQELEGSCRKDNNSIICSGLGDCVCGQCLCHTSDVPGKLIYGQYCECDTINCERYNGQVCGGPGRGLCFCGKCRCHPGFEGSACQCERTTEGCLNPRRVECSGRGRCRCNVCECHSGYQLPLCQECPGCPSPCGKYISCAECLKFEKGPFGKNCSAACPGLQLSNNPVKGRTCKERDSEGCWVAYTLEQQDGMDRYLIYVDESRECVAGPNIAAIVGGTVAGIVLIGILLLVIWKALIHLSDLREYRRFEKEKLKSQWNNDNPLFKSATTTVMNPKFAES
The term inhibition denotes the relative decrease from the control value, in per cent. As for `O=C1NC(c2ccc(-c3ccccc3[N+](=O)[O-])o2)C(C(=O)c2ccc(Cl)cc2)C(O)(C(F)(F)F)N1` (stereo not given), the inhibition was 13.3%. For the compound `COC(=O)c1c(C)oc2ccc(N(C(=O)Oc3ccccc3)S(=O)(=O)c3ccccc3)cc12`, the inhibition is 2.5%. The figure for `Cc1nn(CCOc2ccccc2)c(=O)n1-c1ccccc1F` is -0.4%; for `Cc1nn(-c2ccccc2)c(C)c1/C=C/C(=O)OC(C)C(N)=O` (stereo not given) it is -9.1%. In the case of `CC(C)[C@H](NC(=O)c1ccc(F)cc1)C(=O)OCC(=O)NC(=O)c1cccn1C`, the inhibition was -23.1%. On to `O=C(NC(Nc1nc2ccc([N+](=O)[O-])cc2s1)(C(F)(F)F)C(F)(F)F)c1ccccc1`, for which the inhibition was 93.8% (active). Regarding `CCc1c(C)sc(NC(=O)/C=C/c2ccc3c(c2)OCO3)c1C(=O)OC`, the inhibition is -6.4%.

As for `COc1cc2c3c(c1)/C(=C1/SC(=S)NC1=O)C(=O)N3C(C)(C)C=C2C`, the inhibition was 92.6%. Consider `CCCOc1cc(C)c(S(=O)(=O)n2nnc3ccccc32)cc1C`, for which the inhibition was 2.3%.

For `COc1ccccc1OCCC(=O)OCC(=O)NCc1ccccc1`, the inhibition is 5%. The figure for `Cc1ccc(C)c(NC(CC(=O)c2ccccc2)C(=O)OCC(=O)c2cccs2)c1` (stereo not given) is 2.1%. Regarding `CCC(=O)NC(Nc1nc2ccc(C)cc2s1)(C(=O)OC)C(F)(F)F` (stereo not given), the inhibition was -4.9%. In the case of `Cc1ccccc1C(CC(=O)c1cccs1)C(C#N)C#N` (stereo not given) it was -1.8%; in that of `O=[N+]([O-])c1ccc(N2CCN(S(=O)(=O)c3ccccc3)CC2)cc1N1CCc2ccccc2C1`, -22.4%; in that of `Cc1cc[n+](-c2[nH]c(=O)sc2/C=N/NC(=O)c2ccccc2[O-])cc1C`, -4.4%. Regarding `CN1CCN(c2ccc(S(=O)(=O)Nc3ccccc3)cc2[N+](=O)[O-])CC1`, the inhibition is 31%. In the case of `N#C/C=C\Oc1ccc(Cl)cc1N` it was 51.7% (active); in that of `Cc1c(Cl)cccc1NC(=O)Nc1ccc(C(=O)N2CCCC2)cc1`, 9.6%; in that of `CCOc1ccc(NC(=O)COc2ccc(C(=O)NC3CCCc4ccccc43)cc2OC)cc1` (stereo not given), 1.8%. As to `CC(Sc1nc2cc(Cl)ccc2s1)C(=O)Nc1ccc2c(c1)OCO2` (stereo not given), the inhibition was 82.9%. The figure for `Cc1cccc(NC(=O)c2ccccc2NC(=O)C(C)(C)C)n1` is -2%; for `COc1ccc(C(CC(=O)Nc2ccc(C)cc2)NC(=O)C(F)(F)F)cc1` (stereo not given) it is -24.1%. Take `COCCn1c(=NC(=O)c2ccccc2[N+](=O)[O-])sc2cc(S(C)(=O)=O)ccc21`: the inhibition is 25.4%. Turning to `CCOc1cc(CNCc2ccccn2)ccc1OCC(=O)NC(C)(C)C`, the inhibition is 7.5%. Turning to `CCOc1ccc(/C=N/OCC(=O)NCc2cccs2)cc1`, the inhibition is 9%.
